Assay [1] deals with Human papillomavirus type 1a protein E7 (residues 44-93). Briefly: small molecules binding HPV E7 44-93 – biochemical, small-molecule microarray, residues 44-93, 635 nm fluorescence, primary screen (AID 1108).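 Further: E7 fragment applied at 1 µg/mL in TBST for 1 h at 4 C; score combines spot fluorescence with its signal to noise ratio.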 To be noted: fluorescence 635 nm, higher = more signal.
The nature of assay [2]: hepatitis C replication reporter changes, two-sided – Huh7 cells, luciferase reporter, HCV replication inhibitor project, primary screen (AID 1109).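 Further: huh7 hepatoma cells harbouring a luciferase neomycin HCV replicon reporter; luciferase luminescence as measure of HCV replicon replication; test concentration not given here.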 To be noted: Huh7 HCV replicon luciferase reporter, 48 h; higher = more signal. For orientation: In a reporter assay the amount or activity of a reporter protein is the signal.
Assay [3] deals with Left-right determination factor 2 (Homo sapiens) (UniProt O00292). The assay can be described thus: small molecules binding LEFTY2 protein – biochemical, small-molecule microarray, 635 nm fluorescence scan, primary screen (AID 1110). As to conditions: higher = more signal.
For assay [4], the target named is Calmodulin-1 (Homo sapiens) (UniProt P0DP23). Briefly: small molecules binding calmodulin-1 with EGTA – biochemical, small-molecule microarray, Cy5-labelled CALM1, profiling panel (AID 1111).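 Further: labelled calmodulin applied in Tris saline Tween buffer holding calcium plus EGTA and DTT.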 To be noted: Cy5-CALM1 binding fluorescence, higher = more signal.
Assay [5] has the same target. The assay can be described thus: small molecules binding Ca-loaded calmodulin-1 – biochemical, small-molecule microarray, Cy5-labelled CALM1, plus calcium, artefact control for SMM control-protein annotation, profiling panel (AID 1112).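 Further: score merges spot fluorescence with signal to noise from triplicate slides.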 To be noted: Cy5-CALM1 binding fluorescence, higher = more signal.
Assay [6] is described as follows: probe aWnt5a binding to arrayed compounds – biochemical, biotinylated probe, 635/667 nm fluorescence, primary screen (AID 1113).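 Further: score merges 667 nm fluorescence intensity with signal-to-noise per printed feature.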 As to conditions: small-molecule microarray, higher = more signal.
Assay [7] is described as follows: probe aShh binding to arrayed compounds – biochemical, biotinylated probe, 635/667 nm fluorescence, primary screen (AID 1114).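 Further: probe is biotin-labelled aShh protein from a stem cell growth factor screen; measures binding of labelled protein to compounds printed on the slide; score merges feature fluorescence at 667 nm with signal-to-noise.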 As to conditions: small-molecule microarray, higher = more signal.
Assay [8] is described as follows: probe aNog binding to arrayed compounds – biochemical, biotinylated probe, 635/667 nm fluorescence, primary screen (AID 1115).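 Further: probe is biotinylated aNog protein used at 0.15 µg/mL for 1 h at 4 C; z-score combines 667 nm fluorescence of each spot with its signal to noise.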 To be noted: small-molecule microarray, higher = more signal.
Assay [9] addresses Torsin-1A-interacting protein 1 (Homo sapiens) (UniProt Q5JTV8). Briefly: compound microarray binding of lysate hLAP1 – cell lysate, small-molecule microarray, COS7 lysate, 635/667 nm fluorescence, primary screen (AID 1116). To be noted: 635 nm fluorescence, higher = more signal.
Assay [10] addresses Alpha-bungarotoxin (Bungarus multicinctus) (UniProt P60615). The assay can be described thus: compounds binding labelled alpha-BTX control protein – biochemical, small-molecule microarray, Alexa647 label, 635/667 nm fluorescence, artefact control for SMM control protein annotation, profiling panel (AID 1117). To be noted: alpha-BTX-A647 binding fluorescence, higher = more signal.

Assay [11] deals with Albumin (Bos taurus) (UniProt P02769). The assay can be described thus: compounds binding labelled BSA control protein – biochemical, small-molecule microarray, Alexa647 label, 635/667 nm fluorescence, artefact control for SMM control protein annotation, profiling panel (AID 1118).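 Further: score merges 667 nm emission intensity and signal-to-noise per printed compound spot.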 As to conditions: BSA-A647 binding, fluorescence 635 nm, higher = more signal.
The nature of assay [12]: probe aXIP binding to arrayed compounds – biochemical, NeuroSMM set, 635/667 nm fluorescence, primary screen (AID 1119).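 Further: probe is the protein aXip251-270 applied at 1 µg/mL to compound-printed slides; binding of probe to printed compounds measured as 667 nm fluorescence plus signal to noise.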 To be noted: small-molecule microarray, higher = more signal, called active from +8 up or from −8 down.
The nature of assay [13]: probe aNOTCH3 binding on compound microarray – biochemical, small-molecule microarray, 635/667 nm fluorescence, primary screen (AID 1120).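 Further: probe is a biotin-tagged antibody raised against NOTCH3 rather than NOTCH3 protein; score merges spot fluorescence near 667 nm with spot signal to noise.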 To be noted: higher = more signal.
Assay [14] in a line: probe aNOTCH2 binding on compound microarray – biochemical, small-molecule microarray, 635/667 nm fluorescence, primary screen (AID 1121).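 Further: score merges feature fluorescence read at 667 nm with its signal to noise.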 As to conditions: higher = more signal.
Assay [15] deals with Carbonic anhydrase 2 (Homo sapiens) (UniProt P00918). Briefly: compounds binding carbonic anhydrase 2 – biochemical, small-molecule microarray, Alexa647-labelled CAII, profiling panel (AID 1122). As to conditions: CAII-A647 binding fluorescence, higher = more signal.
The nature of assay [16]: COS7 lysate on small-molecule microarray, probe aHis, 635 nm (AID 1123).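 Further: z-score combines 667nm fluorescence intensity with signal-to-noise per printed compound spot.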 As to conditions: COS7 cell lysate, fluorescence, higher = more signal.
The nature of assay [17]: probe aLAP1 signal on lysate-treated microarray – cell lysate, small-molecule microarray, COS7 lysate, primary screen (AID 1124).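 Further: lysate comes from COS7 cells expressing LAP1 and is applied at 0.3 µg/mL; score merges spot fluorescence near 667 nm with signal-to-noise over triplicate slides.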 To be noted: probe aLAP1, fluorescence, higher = more signal.
Assay [18] relates to Sam68 (KHDRBS1). The assay can be described thus: compounds binding KHDRBS1 protein – biochemical, small-molecule microarray, 635 nm fluorescence, primary screen (AID 1125).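 Further: score merges 667 nm channel intensity with signal to noise over triplicate slides.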 As to conditions: higher = more signal.
In assay [19] the test system is Chordin-like protein 2 (CHRDL2). Briefly: compounds binding chordin-like 2 – biochemical, small-molecule microarray, 635 nm fluorescence, primary screen (AID 1126).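 Further: printed compound slides probed with Chrdl2 protein at 4 µg/mL for 1 h at 4 C; score merges 667 nm emission intensity with signal to noise over three replicate slides.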 To be noted: fluorescence 635 nm, higher = more signal.
For assay [20], the target named is Concanavalin-A (Canavalia ensiformis) (UniProt P02866). The assay can be described thus: compounds binding concanavalin A lectin – biochemical, small-molecule microarray, Alexa647 label, 635 nm, artefact control for SMM control protein annotation, primary screen (AID 1127).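 Further: z combines 667 nm emission intensity with signal-to-noise across three replicate slides.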 As to conditions: ConA-A647 binding fluorescence, higher = more signal.

5 compounds from PubChem BioAssay can be followed below.

Activity calls are given as the source filed them.

Left-right determination factor 2 (Homo sapiens), sequence (O00292 whole entry, looked up): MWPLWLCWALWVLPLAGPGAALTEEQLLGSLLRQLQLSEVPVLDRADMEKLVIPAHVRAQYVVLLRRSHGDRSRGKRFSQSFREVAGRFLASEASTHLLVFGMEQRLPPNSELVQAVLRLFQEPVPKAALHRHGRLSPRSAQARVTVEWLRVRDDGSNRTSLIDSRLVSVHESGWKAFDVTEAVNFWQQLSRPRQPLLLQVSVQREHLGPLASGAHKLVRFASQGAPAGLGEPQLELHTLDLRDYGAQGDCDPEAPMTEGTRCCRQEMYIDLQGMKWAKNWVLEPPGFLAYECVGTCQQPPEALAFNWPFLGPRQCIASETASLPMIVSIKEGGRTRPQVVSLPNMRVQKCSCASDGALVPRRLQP
Concanavalin-A (Canavalia ensiformis), sequence (P02866 whole entry, looked up): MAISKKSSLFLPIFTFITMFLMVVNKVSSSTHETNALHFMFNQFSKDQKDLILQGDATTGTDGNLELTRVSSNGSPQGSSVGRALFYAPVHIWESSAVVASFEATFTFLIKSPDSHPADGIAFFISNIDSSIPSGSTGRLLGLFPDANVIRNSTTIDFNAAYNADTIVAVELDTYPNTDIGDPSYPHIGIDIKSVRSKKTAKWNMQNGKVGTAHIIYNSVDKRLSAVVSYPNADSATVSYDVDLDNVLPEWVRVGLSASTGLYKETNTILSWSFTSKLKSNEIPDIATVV
Alpha-bungarotoxin (Bungarus multicinctus), sequence (P60615 whole entry, looked up): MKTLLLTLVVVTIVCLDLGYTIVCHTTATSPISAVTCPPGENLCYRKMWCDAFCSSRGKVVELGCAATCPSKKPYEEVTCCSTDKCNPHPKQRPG
Torsin-1A-interacting protein 1 (Homo sapiens), sequence (Q5JTV8 whole entry, looked up): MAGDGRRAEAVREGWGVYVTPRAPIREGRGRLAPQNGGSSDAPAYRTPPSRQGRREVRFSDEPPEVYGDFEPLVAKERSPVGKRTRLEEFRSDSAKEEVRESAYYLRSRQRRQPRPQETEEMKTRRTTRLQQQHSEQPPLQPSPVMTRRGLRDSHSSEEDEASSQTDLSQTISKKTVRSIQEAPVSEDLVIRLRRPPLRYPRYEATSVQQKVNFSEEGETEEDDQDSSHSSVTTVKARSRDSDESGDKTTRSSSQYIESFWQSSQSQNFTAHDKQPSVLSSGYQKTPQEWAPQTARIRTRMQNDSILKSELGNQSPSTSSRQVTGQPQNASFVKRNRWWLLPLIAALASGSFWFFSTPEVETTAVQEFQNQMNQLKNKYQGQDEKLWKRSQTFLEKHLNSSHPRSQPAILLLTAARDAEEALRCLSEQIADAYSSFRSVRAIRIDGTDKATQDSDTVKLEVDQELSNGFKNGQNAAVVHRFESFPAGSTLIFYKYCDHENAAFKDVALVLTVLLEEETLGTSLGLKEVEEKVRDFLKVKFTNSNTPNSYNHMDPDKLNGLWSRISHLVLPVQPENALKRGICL
Albumin (Bos taurus), sequence (P02769 whole entry, looked up): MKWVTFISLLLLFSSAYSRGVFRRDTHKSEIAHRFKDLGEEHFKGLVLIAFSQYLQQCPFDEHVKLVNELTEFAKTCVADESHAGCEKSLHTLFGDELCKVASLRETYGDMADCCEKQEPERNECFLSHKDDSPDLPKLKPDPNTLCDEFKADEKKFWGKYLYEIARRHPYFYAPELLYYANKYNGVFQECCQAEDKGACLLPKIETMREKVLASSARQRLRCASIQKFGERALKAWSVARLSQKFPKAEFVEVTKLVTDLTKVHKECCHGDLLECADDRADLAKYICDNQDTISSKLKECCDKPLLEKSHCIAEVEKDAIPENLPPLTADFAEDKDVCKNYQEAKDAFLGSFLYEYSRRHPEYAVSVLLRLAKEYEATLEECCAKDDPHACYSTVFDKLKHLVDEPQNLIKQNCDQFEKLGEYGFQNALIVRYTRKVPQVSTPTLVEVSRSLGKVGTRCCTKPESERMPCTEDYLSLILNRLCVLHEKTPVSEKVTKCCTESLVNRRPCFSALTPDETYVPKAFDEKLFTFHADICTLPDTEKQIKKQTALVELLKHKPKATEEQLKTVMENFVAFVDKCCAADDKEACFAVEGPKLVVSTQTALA

Turning to `CC(C)c1ccc(NN2C(C(O)C(C)C)C=CC3C(=O)N(c4ccccc4)C(=O)C32)cc1` (stereo not given), the composite z-score in assay [1] is 0.713; in assay [3], 0.136; in assay [4] it was 2.1; in assay [5], 0.721; in assay [6], 0.168; in [7], 0.998. Besides, the composite z-score in assay [8] came to 1.8; in assay [9], 0.817; in assay [10], 1.49; in [11] it was 1.07; in assay [13], 0.761; in [14], 0.353. Besides, the composite z-score in assay [15] was 0.615; in assay [16], 2.89; in assay [17], 1.43; in assay [18], 1.31; in assay [19], -0.256; in assay [20] it was 1.2. For the same compound, the z-score in assay [2] was found to be 2.43. Also, the composite Z-score in assay [12] is 0.349 (inactive).

For the compound `CCCCN1CC=CC23O[C@@H]4C=CCOC(=O)[C@@H]4[C@H]2C(=O)N(C(CO)C(C)C)[C@@H]3C1=O` (stereo not given in full), the composite z-score in [1] was -0.321; in [3], -0.383; in [4], -0.782; in [5], -0.828; in assay [6], -0.173; in [7], -0.138. Also, the composite z-score in assay [8] was -0.381; in assay [9], -0.457; in [10], -0.843; in assay [11], -0.709; in assay [13], -0.279; in assay [14], -0.14. In addition, the composite z-score in assay [15] was 0.321; in assay [16], -0.665; in assay [17], -0.304; in assay [18], -0.616; in assay [19], -0.0407; in assay [20], -0.868. This compound also came in with a z-score in assay [2] of -1.23. Further, in assay [12], the composite Z-score was -0.0632 (inactive).

For the compound `[N-]=[N+]=NCc1ccccc1C[C@@]1(C(=O)O)N=C(c2ccc(OCCCO)cc2)O[C@@H]1c1ccccc1CN=[N+]=[N-]`, the composite z-score in assay [1] is 1.39; in [3], 0.219; in [4], 0.973; in [5] it was -0.0107; in assay [6] it was 0.0676; in assay [7], 0.0121. In addition, the composite z-score in assay [8] was -0.56; in assay [9], 0.74; in assay [10], 1.27; in assay [11], 0.516; in [13], 0.244; in assay [14] it was -0.0716. Further, the composite z-score in assay [15] was 0.573; in assay [16], 0.0091; in [17] it was 0.0036; in [18], 1.31; in assay [19], -0.0541; in assay [20] it was 1.11. The compound further returned a z-score in assay [2] of -1.84. Besides, in [12], the composite Z-score is 0.259 (inactive).

Consider `CO[C@H]1O[C@H](CO)[C@@H](OC(=O)Nc2ccc3c(c2)OCO3)[C@@H]2OC(=O)[C@@H](Cc3ccccc3)C/C=C/C[C@H](Cc3ccccc3)C(=O)O[C@@H]12`, for which the composite z-score in assay [1] is 1.37; in assay [3], 0.0694; in assay [4] it was 0.929; in assay [5], -0.728; in [6] it was 0.0533; in assay [7] it was 0.149. Moreover, the composite z-score in assay [8] was 1.09; in assay [9], 0.0909; in [10], 0.732; in assay [11], -0.052; in [13] it was 0.274; in assay [14] it was 0.0318. Besides, the composite z-score in [15] was determined as 0.552; in [16] it was 0.859; in assay [17], 0.48; in assay [18], 0.943; in [19], 0.455; in assay [20], 0.921. The same compound yielded a z-score in assay [2] of -2.54. The composite Z-score in [12] was 0.883 (inactive).

Take `CCCC[C@H]1OB(O)C[C@H]2C1=C(COC)C[C@H]1C(=O)C=CC(=O)[C@H]12`: the composite z-score in assay [1] is 0.275; in [3] it was 0.594; in assay [4] it was -0.321; in [5], -0.728; in assay [6], -0.101; in assay [7] it was 0.0062. In addition, the composite z-score is -0.0344 in [8]; -0.22 in assay [9]; 0.567 in [10]; -0.183 in assay [11]; 0.029 in [13]; 0.144 in [14]. For the same compound, the composite z-score in assay [15] is -0.104; in assay [16] it was -0.279; in assay [17] it was -0.236; in [18] it was 0.684; in [19], 0.676; in [20], 0.486. In [2], the z-score is -1.33. The composite Z-score in [12] is 0.727 (inactive).
